Sampled rows, rich in hits. Any-hit rate of the full collection: about 9.4%.
Rab9 prom act: qHTS Assay for Rab9 Promoter Activators | Huh7 Rab9 promoter-luciferase reporter, luminescence, 24 h | Potency, µM (highest dose often 9.22 µM), for the others: top-dose activation, negative = inhibition, most hits filed as activators | 320,000 tested, 2.8% active | AID 485297, 2010; also: % of control where 0% means no effect; nearly all actives have a fitted effect of over 60% in size
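Promoter activation is measured as luciferase luminescence in Huh7 cells stably transfected with a Rab9 promoter–luciferase construct, following 24 h compound exposure at 37 °C and 10 min reagent incubation at ambient temperature.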
NPC1 promoter act: qHTS Assay for NPC1 Promoter Activators | Huh7 NPC1 promoter luciferase reporter, 24 h | Potency, µM (series often up to 9.22 µM), for inactives: at the highest dose activation, usual class: activators | 320,000 tested, 2.4% active | AID 485313, 2010; also: % of control where 0% means no effect; nearly all actives have a fitted effect of over 60% in size
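NPC1 promoter–luciferase Huh7 cells; 24 h compound; luminescence.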
ELG1 DNA repair: qHTS screen for small molecules that inhibit ELG1-dependent DNA repair in human embryonic kidney (HEK293T) cells expressing luciferase-tagged ELG1 | HEK293T ELG1-luciferase reporter, luminescence, 16 h; DNA damage induced by 5-fluorouridine | 330,000 tested, 2.3% active | AID 504467, 2011 | Potency, µM (titrated, usually from 46.1 µM), for inactives: at the highest dose activity change, negative = inhibition, actives largely listed as inhibitors; also: % is scaled to controls: 0 for no effect and ±100 for the full control effect; nearly all actives have a fitted effect of over 55% in size
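Quantitative HTS, concentration-response format. 2,000 cells/well co-treated with 5-fluorouridine and compound, 16 hr in 5% CO2 at 37 °C; ONE-Glo luminescence read after 30 min.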
ELG1 genotoxic: qHTS screen for small molecules that induce genotoxicity in human embryonic kidney (HEK293T) cells expressing luciferase-tagged ELG1; HEK293T ELG1-luciferase reporter, luminescence, 16 h; 330,000 tested, 1.3% active; Potency, µM (doses to about 46 µM), without a hit: at the highest dose activity change, positive = activation, hits mostly activators; also: % of control where 0% means no effect; nearly all actives have a fitted effect of over 60% in size
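16 hr compound incubation (37 °C, 5% CO2) of HEK293T cells carrying luciferase-tagged ELG1; luciferase then measured by ONE-Glo luminescence after 30 min at RT.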
SMN2 splice up: qHTS Assay for Enhancers of SMN2 Splice Variant Expression; Potency, µM (titrated, usually from 46.1 µM), without a hit: at the top dose activity change, positive = activation, most hits filed as activators; HEK293 SMN2-luciferase splicing reporter, luminescence, 30-36 h; 210,000 tested, 2.8% active; AID 1458, 2008; also: % of control where 0% means no effect; nearly all actives have a fitted effect of over 55% in size
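HEK293 cells carry an SMN2 minigene-luciferase reporter in which exon 7 inclusion puts luciferase in frame. Cells were seeded at 2000 cells/well, attached for 10-12 hours, then exposed to compounds for 30-36 hours at 37C before ONE-Glo luminescence.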
FLuc modulator: qHTS profiling assay for firefly luciferase inhibitor/activator using purifed enzyme and Km concentrations of substrates (counterscreen for miR-21 project); Luciferin 4-monooxygenase (Photinus pyralis), P08659; purified FLuc, Km substrates, luminescence inhibition; Potency, µM (doses to about 57.5 µM), without a hit: at the top dose activity change, negative = inhibition, actives largely listed as inhibitors; 360,000 tested, 6.9% active;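 also: plate controls were vehicle for no effect and reference inhibitor for full effect; nearly all actives have a fitted effect of over 55% in size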
Target sequence (P08659 whole entry, looked up): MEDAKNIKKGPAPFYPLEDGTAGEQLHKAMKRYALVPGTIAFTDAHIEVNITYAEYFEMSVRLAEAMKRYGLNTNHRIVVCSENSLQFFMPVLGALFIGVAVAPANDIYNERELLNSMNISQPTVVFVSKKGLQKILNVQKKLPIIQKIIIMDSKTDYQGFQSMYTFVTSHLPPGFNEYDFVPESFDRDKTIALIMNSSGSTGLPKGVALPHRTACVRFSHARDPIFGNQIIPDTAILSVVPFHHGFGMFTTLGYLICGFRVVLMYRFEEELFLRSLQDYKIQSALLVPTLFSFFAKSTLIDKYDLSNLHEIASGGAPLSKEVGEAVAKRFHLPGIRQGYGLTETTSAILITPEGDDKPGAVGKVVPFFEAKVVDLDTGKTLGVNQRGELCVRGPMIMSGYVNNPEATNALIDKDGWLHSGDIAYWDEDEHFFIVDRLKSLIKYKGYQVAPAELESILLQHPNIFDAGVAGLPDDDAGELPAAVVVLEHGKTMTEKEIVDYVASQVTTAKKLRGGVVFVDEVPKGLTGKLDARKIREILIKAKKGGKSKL
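Purified P. pyralis luciferase, 10 nM final, with Km-level 10 uM D-luciferin and 10 uM ATP in 50 mM Tris acetate pH 7.5, 10 mM Mg acetate, 0.01% Tween-20, 0.05% BSA; 6-point qHTS titration about 60 µM downward; luminescence read.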
Starred values were filed as active, the others as inactive; [ ] = remark or other dose. Calls follow the shape of the dose curve; as a rule, active = well fitted curve in the direction sought with a large enough effect; inconclusive = small, poorly fitted or top-dose-only effect, or another doubt; inactive = no such curve, though single readings can be large; an effect the other way counts as inactive or inconclusive. Potency is read from the fitted curve at half-maximal effect.

How did O=C(Nc1nc2ccsc2c(=O)s1)c1ccc(Cl)cc1 do in these assays?
Rab9 prom act: 0.1µM*; NPC1 promoter act: 0.25µM*; ELG1 DNA repair: inconclusive; ELG1 genotoxic: inconclusive; FLuc modulator: 0.21µM*

What do the screens show for `CCOC(=O)C1CCN(c2nc(-c3ccc(Br)cc3)cs2)CC1`?
FLuc modulator: -2%

How did COc1ccccc1C(=O)Nc1ccc(-c2nnn(CC(=O)N3CCN(C(=O)c4ccco4)CC3)n2)cc1 do in these assays?
Rab9 prom act: 11%; NPC1 promoter act: -2%; ELG1 DNA repair: -19%; ELG1 genotoxic: -11%; SMN2 splice up: -36%; FLuc modulator: 17µM*

How did COCCCn1c(=O)c2sccc2n2c(CCCC(=O)Nc3cc(C)cc(C)c3)nnc12 do in these assays?
FLuc modulator: 4%

What do the screens show for `Cc1ccc(/C=C2\SC(=S)N(CCC(=O)NNC(=O)c3ccc(O)cc3)C2=O)cc1`?
Rab9 prom act: -6%; NPC1 promoter act: -8%; ELG1 DNA repair: -14%; ELG1 genotoxic: 2%; FLuc modulator: inconclusive

How did O=C(CS(=O)(=O)c1ccccc1)Nc1ccc(Cl)cn1 do in these assays?
Rab9 prom act: 15%; NPC1 promoter act: 20%; ELG1 DNA repair: 27%; ELG1 genotoxic: 12%; FLuc modulator: -9%

Results for CCc1ccccc1NC(=O)Cn1c(C(=O)OC)cc2oc(C)cc21 ?
SMN2 splice up: 0%; FLuc modulator: 4%

Results for O=C(Nc1ccc2oc(-c3ccncc3)nc2c1)c1ccc2c(c1)OCCO2 ?
Rab9 prom act: 2%; NPC1 promoter act: 3%; ELG1 DNA repair: inconclusive; ELG1 genotoxic: 6%; FLuc modulator: 1.7µM*

How did Cc1nnc2ccc(-c3ccc(NC(=O)c4ccco4)cc3)nn12 do in these assays?
Rab9 prom act: 0%; NPC1 promoter act: -5%; ELG1 DNA repair: inconclusive; ELG1 genotoxic: 20%; SMN2 splice up: 37%; FLuc modulator: 2%

Results for COc1cc(C=O)c(Br)cc1OC1CCCC1 ?
Rab9 prom act: 0%; NPC1 promoter act: -2%; ELG1 DNA repair: -1%; ELG1 genotoxic: 0%; SMN2 splice up: -9%; FLuc modulator: 3%

Results for COc1cc(NC(=O)c2cc3ccccc3o2)ccc1NC(=O)c1ccco1 ?
Rab9 prom act: -10%; NPC1 promoter act: -5%; ELG1 DNA repair: inconclusive; ELG1 genotoxic: -2%; FLuc modulator: -2%

Results for CCOC(=O)c1c(Nc2ccc(OC)cc2)nnc(-c2ccccc2)c1-c1ccccc1 ?
SMN2 splice up: -49%; FLuc modulator: -5%

Results for CCOC(=O)c1csc(NC(=O)c2ccc(S(=O)(=O)N(C)C)cc2)n1 ?
Rab9 prom act: 21%; NPC1 promoter act: 20%; ELG1 DNA repair: 7.3µM*; ELG1 genotoxic: -20%; SMN2 splice up: -30%; FLuc modulator: -4%

What do the screens show for `CCN(Cc1ccc2c(c1)OCCO2)C(=O)CSc1nc(C)nc2sc(C)c(C)c12`?
Rab9 prom act: -6%; NPC1 promoter act: -2%; ELG1 DNA repair: 13µM*; ELG1 genotoxic: -6%; FLuc modulator: -2%

How did CCCN(CC(=O)Nc1ccccc1C)C(=O)CCl do in these assays?
Rab9 prom act: -49%; NPC1 promoter act: -36%; ELG1 DNA repair: 7.3µM*; ELG1 genotoxic: -10%; SMN2 splice up: -57%; FLuc modulator: -3%

Bioassay records as filed in PubChem BioAssay.
